Experimental data as given in PubChem BioAssay (EPA / NIEHS).
Inconclusive results are not listed. Calls of active or inactive are those of the source. How the source made its calls: active means hit-call score of the fitted dose curve at least 0.9, where 1 is the maximum; inconclusive means response in the unintended direction; inactive means score below 0.9.

Experiments:
[1] = target: human Adenosine A2a Receptor (AdoRA2a), ADORA2A (gene 135) (UniProt P29274); assay: NVS_GPCR_hAdoRA2a: NovaScreen (NVS) G Protein-Coupled Receptor Assay for human Adenosine A2a Receptor (AdoRA2a) (AID 2283256)
In short: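 HEK293-derived receptor preparation, radioligand displacement, 1.5 h, filtration + scintillation read. Loss of bound signal scored vs DMSO. Single-point 25 uM in duplicate first, then concentration-response for actives.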

[2] = target: human Serotonin, 5-Hydroxytryptamine Receptor 7 (5HT7), HTR7 (gene 3363) (UniProt P34969); assay: NVS_GPCR_h5HT7: NovaScreen (NVS) G Protein-Coupled Receptor Assay for human Serotonin, 5-Hydroxytryptamine Receptor 7 (5HT7) (AID 2283255);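 further: hits reduce specific radioligand binding relative to DMSO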
In short: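 Filter-bound radioactivity counted after 1 h, with loss of specific radioligand binding fitted against DMSO. Membrane protein came from CHO cells expressing human 5HT7. Chemicals were tested first at 25 uM in duplicate, then in concentration series if active.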

[3] = target: human Adrenergic, Beta 1 Receptor (Adrb1), ADRB1 (gene 153) (UniProt P08588); assay: NVS_GPCR_hAdrb1: NovaScreen (NVS) G Protein-Coupled Receptor Assay for human Adrenergic, Beta 1 Receptor (Adrb1) (AID 2283258)
In short: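 Membranes/protein extracted from human neuroepithelioma cells, radioligand competition binding read by filtration and scintillation 2 h post-dose. Single 25 uM duplicate screen, then concentration-response follow-up; DMSO as negative control.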

[4] = target: human Adenosine A1 Receptor (AdoRA1), ADORA1 (gene 134) (UniProt P30542); assay: NVS_GPCR_hAdoRA1: NovaScreen (NVS) G Protein-Coupled Receptor Assay for human Adenosine A1 Receptor (AdoRA1) (AID 2283254)
In short: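 Each chemical is first tested twice at 25 uM, actives later in dilution series, against a radioligand bound to human cortex membranes; after 1 h, filter-retained counts are compared with DMSO controls, lower signal indicating displacement.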

Sequence of human Adrenergic, Beta 1 Receptor (Adrb1), ADRB1 (gene 153) (P08588 whole entry, looked up): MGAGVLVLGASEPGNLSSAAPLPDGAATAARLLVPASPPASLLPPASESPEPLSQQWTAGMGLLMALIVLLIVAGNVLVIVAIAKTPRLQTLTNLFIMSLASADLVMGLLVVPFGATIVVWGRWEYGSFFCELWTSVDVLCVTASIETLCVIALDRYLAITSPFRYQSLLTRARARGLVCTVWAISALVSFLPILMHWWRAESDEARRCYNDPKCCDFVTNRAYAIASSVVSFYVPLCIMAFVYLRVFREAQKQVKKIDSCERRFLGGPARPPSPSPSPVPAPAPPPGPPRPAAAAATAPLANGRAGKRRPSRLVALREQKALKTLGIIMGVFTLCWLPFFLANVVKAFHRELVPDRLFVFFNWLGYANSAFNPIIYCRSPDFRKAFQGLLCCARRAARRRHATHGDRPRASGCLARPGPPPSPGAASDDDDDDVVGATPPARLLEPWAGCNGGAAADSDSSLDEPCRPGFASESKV
Sequence of human Adenosine A2a Receptor (AdoRA2a), ADORA2A (gene 135) (P29274 whole entry, looked up): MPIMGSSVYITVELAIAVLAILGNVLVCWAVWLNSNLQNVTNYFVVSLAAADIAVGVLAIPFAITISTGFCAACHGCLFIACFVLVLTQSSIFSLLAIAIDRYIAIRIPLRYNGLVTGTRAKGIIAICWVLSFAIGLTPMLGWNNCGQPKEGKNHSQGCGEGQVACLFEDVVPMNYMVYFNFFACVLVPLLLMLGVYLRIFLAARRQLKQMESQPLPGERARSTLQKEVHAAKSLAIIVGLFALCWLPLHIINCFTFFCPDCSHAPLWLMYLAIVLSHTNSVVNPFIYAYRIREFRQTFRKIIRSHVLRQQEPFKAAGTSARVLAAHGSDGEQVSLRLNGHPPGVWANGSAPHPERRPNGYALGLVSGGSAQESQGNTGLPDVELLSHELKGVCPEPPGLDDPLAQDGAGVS
Sequence of human Serotonin, 5-Hydroxytryptamine Receptor 7 (5HT7), HTR7 (gene 3363) (P34969 whole entry, looked up): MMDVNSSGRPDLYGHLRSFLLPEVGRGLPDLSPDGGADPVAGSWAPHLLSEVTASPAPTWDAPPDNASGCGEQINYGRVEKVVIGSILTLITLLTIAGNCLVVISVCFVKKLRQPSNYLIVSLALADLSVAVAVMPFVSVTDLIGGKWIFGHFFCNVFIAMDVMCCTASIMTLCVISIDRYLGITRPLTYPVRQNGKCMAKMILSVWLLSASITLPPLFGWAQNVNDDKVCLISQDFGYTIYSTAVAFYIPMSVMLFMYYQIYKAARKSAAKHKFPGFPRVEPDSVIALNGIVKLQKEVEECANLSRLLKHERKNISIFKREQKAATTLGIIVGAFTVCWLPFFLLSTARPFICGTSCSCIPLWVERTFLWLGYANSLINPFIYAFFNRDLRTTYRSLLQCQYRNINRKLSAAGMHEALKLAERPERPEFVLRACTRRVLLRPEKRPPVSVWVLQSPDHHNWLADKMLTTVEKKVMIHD
Sequence of human Adenosine A1 Receptor (AdoRA1), ADORA1 (gene 134) (P30542 whole entry, looked up): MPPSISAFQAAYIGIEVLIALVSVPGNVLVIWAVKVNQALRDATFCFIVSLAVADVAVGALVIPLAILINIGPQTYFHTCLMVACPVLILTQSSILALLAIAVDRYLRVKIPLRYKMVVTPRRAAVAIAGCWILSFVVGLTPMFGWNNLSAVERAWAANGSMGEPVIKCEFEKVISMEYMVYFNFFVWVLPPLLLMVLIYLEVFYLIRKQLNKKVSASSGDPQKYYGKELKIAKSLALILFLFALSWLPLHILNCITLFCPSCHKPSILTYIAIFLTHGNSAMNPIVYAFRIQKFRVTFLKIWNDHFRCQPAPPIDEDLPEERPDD

CCNS(=O)(=O)C(F)(F)C(F)(F)C(F)(F)C(F)(F)C(F)(F)C(F)(F)C(F)(F)C(F)(F)F
AC50 [1]: 14.5 µM (active)

CCCCCCCCOC(=O)c1ccc(C(=O)OCCCCCCCC)c(C(=O)OCCCCCCCC)c1
outcome [2]: inactive
outcome [3]: inactive

CCCCCOC(=O)c1ccccc1C(=O)OCCCCC
outcome [3]: inactive

Nc1ccc(Cl)cc1N
AC50 [1]: 2.4 µM (active)

O=[N+]([O-])c1ccc(Oc2ccc(Cl)cc2Cl)cc1
outcome [3]: inactive

COP(=S)(OC)SCN1C(=O)c2ccccc2C1=O
AC50 [4]: 13.7 µM (active)

CCN(CC)CCO
outcome [2]: inactive
